Efflux pump mplx = inhibitors of Candida antifungal efflux pumps expressed in yeast; S. cerevisiae Candida pump triplex, Nile Red efflux; AID 485275; 330,000 tested, 0.44% active; inhibition, % at 10 µM;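 active = plate passing quality check with inhibition over a set limit, or well fluorescence over plate mean plus 4 SD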;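 note: Nile Red retained in pooled yeast measured as flow cytometry median fluorescence; higher means more Nile Red kept so more efflux inhibition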
SUMO Mot1 rescue = blocks SUMOylation pathway, rescuing yeast Mot1-301 growth; S. cerevisiae Mot1-301 growth rescue, ATP luminescence, 38.5C; percent above DMSO median, 100 means doubled; growth rescue, % at 18.8 µM; 320,000 tested, 1% active; AID 2716;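 active = every valid replicate shows activation above 250% relative to neutral control wells; inactive = the rest, any valid replicate at or below 250%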
ALR inh = human ALR oxidase inhibition via reduced H2O2 | purified ALR, DTT oxidation, H2O2 HRP-luminol luminescence | P55789 | 290,000 tested, 3.8% active | inhibition, % (test concentration not listed);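 active = mean replicate inhibition above about 79%, with every replicate also reaching it, limit read from the data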
Target sequence (P55789 whole entry, looked up): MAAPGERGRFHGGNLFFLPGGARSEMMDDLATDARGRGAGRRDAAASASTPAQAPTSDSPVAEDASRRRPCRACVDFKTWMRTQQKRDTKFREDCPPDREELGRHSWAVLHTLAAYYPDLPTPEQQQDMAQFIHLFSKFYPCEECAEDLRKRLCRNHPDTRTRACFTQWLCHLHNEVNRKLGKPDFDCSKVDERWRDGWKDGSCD
Bfl-1 A1 inh = inhibitors of the anti-apoptotic protein A1, read as caspase activation; 330,000 tested, 0.066% active; MEF A1-2A-BIM cells, Caspase-Glo 3/7 luminescence, 3 h; percent of clofoctol response, vehicle zero; caspase activation, % (test concentration not listed); AID 2462;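 active = over half of replicate activation scores above 10%, or exactly half above 10 with the replicate mean above 10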
AHR act = activates the human aryl hydrocarbon receptor | P35869 | AHR-responsive luciferase reporter cells, luminescence | activation, % at 5 µM | 320,000 tested, 2.5% active; in the data active = activation above about 47%
VLA-4 inh = inhibition in a human VLA-4 binding assay; 330,000 tested, 0.2% active; inhibition, % (about 7 µM as worked out from the volumes in the protocol); AID 2557; VLA-4 expressing cells, ligand binding flow cytometry; P13612; in the data active = inhibition above about 50%
Numbers stand for hits. The list is not random: actives were taken first. Their share in the collection is about 7.2%.

How did O=C(C1CCCCC1)N1CCN=C1SCc1cccc([N+](=O)[O-])c1 do in these assays?
Efflux pump mplx: inactive; SUMO Mot1 rescue: inactive; ALR inh: 100; Bfl-1 A1 inh: inactive; AHR act: inactive; VLA-4 inh: inactive

How did Cc1cc(C)nc(-n2cc(C(=O)c3cc(F)ccc3O)cn2)n1 do in these assays?
Efflux pump mplx: inactive; SUMO Mot1 rescue: inactive; ALR inh: inactive; Bfl-1 A1 inh: inactive; AHR act: 52.8; VLA-4 inh: inactive

How did CC(C)=C(NC(=O)c1ccccc1)C(=O)NCCc1nc2ccccc2[nH]1 do in these assays?
Efflux pump mplx: inactive; SUMO Mot1 rescue: inactive; ALR inh: inactive; Bfl-1 A1 inh: inactive; AHR act: inactive; VLA-4 inh: inactive

How did Cc1ccc(NC(=O)c2cccc(Oc3ccc([N+](=O)[O-])cc3)c2)c(C(=O)O)c1 do in these assays?
Efflux pump mplx: inactive; SUMO Mot1 rescue: inactive; ALR inh: 97.4; Bfl-1 A1 inh: inactive; AHR act: inactive; VLA-4 inh: inactive

What do the screens show for `Cc1nn(C(=O)Cn2cc([N+](=O)[O-])cn2)c(C)c1Cl`?
Efflux pump mplx: inactive; SUMO Mot1 rescue: inactive; ALR inh: inactive; Bfl-1 A1 inh: inactive; AHR act: inactive; VLA-4 inh: inactive

How did Cc1cccc2cc(CN(Cc3cccs3)C(=S)NCC3CCCO3)c(=O)[nH]c12 (stereo not given) do in these assays?
Efflux pump mplx: inactive; SUMO Mot1 rescue: inactive; ALR inh: inactive; Bfl-1 A1 inh: inactive; AHR act: inactive; VLA-4 inh: inactive

How did COc1ccc(-c2cc(C(F)(F)F)c3c(n2)sc2c(O)cc(=O)[nH]c23)c(OC)c1 do in these assays?
Efflux pump mplx: inactive; SUMO Mot1 rescue: inactive; Bfl-1 A1 inh: inactive; AHR act: 70; VLA-4 inh: inactive

How did Cc1ccc(-c2cc(C(F)F)n3ncc(C(=O)N4CCN5CCCC5C4)c3n2)cc1 (stereo not given) do in these assays?
Efflux pump mplx: inactive; SUMO Mot1 rescue: inactive; ALR inh: inactive; Bfl-1 A1 inh: inactive; AHR act: inactive; VLA-4 inh: inactive

What do the screens show for `Clc1cccc(-c2ccc(C=Nc3ccc(N4CCOCC4)cc3)o2)c1`?
Efflux pump mplx: inactive; SUMO Mot1 rescue: inactive; ALR inh: inactive; Bfl-1 A1 inh: inactive; AHR act: inactive; VLA-4 inh: inactive

What do the screens show for `CCC1C(=O)N=C(SCC(=O)Nc2nc3ccccc3s2)NC1=O` (stereo not given)?
Efflux pump mplx: inactive; SUMO Mot1 rescue: inactive; ALR inh: 99; Bfl-1 A1 inh: inactive; AHR act: inactive; VLA-4 inh: inactive

How did O=C(Nc1cccc2ccccc12)c1ccccc1Cl do in these assays?
Efflux pump mplx: inactive; SUMO Mot1 rescue: inactive; ALR inh: inactive; Bfl-1 A1 inh: inactive; AHR act: inactive; VLA-4 inh: inactive

Results for Cc1ccccc1NC(=S)NN1CCN(C)CC1 ?
Efflux pump mplx: inactive; SUMO Mot1 rescue: inactive; ALR inh: inactive; Bfl-1 A1 inh: inactive; AHR act: inactive; VLA-4 inh: inactive

Results for O=C(NNC(=S)NC(=O)c1cccnc1)c1ccc(F)cc1 ?
Efflux pump mplx: inactive; SUMO Mot1 rescue: inactive; ALR inh: 98; Bfl-1 A1 inh: inactive; AHR act: inactive; VLA-4 inh: inactive

Results for COc1ccccc1NC(=O)COC(=O)COc1cccc2c1OC(C)(C)C2 ?
Efflux pump mplx: inactive; SUMO Mot1 rescue: inactive; ALR inh: inactive; Bfl-1 A1 inh: inactive; AHR act: inactive; VLA-4 inh: inactive

How did S=c1nc(-c2ccco2)[nH][nH]1 do in these assays?
Efflux pump mplx: inactive; SUMO Mot1 rescue: inactive; ALR inh: 99; Bfl-1 A1 inh: inactive; AHR act: inactive; VLA-4 inh: inactive

How did COc1ccc(NC2CCCN(C(=O)CCc3cn[nH]c3)C2)cc1 (stereo not given) do in these assays?
Efflux pump mplx: inactive; SUMO Mot1 rescue: inactive; ALR inh: 99; Bfl-1 A1 inh: inactive; AHR act: inactive; VLA-4 inh: inactive

How did COCCN(CCOC)S(=O)(=O)c1ccc(C(=O)Nc2ccc(S(=O)(=O)Nc3nccc(C)n3)cc2)cc1 do in these assays?
Efflux pump mplx: inactive; SUMO Mot1 rescue: inactive; ALR inh: 90.0; Bfl-1 A1 inh: inactive; AHR act: inactive; VLA-4 inh: inactive

Results for COc1cc(C(=S)N2CCC(C)CC2)ccc1O ?
Efflux pump mplx: inactive; SUMO Mot1 rescue: inactive; ALR inh: 90; Bfl-1 A1 inh: inactive; AHR act: inactive; VLA-4 inh: inactive

What do the screens show for `COc1cc(C2C(C#N)=C(N)Oc3c2oc(CO)cc3=O)ccc1OC(C)C` (stereo not given)?
Efflux pump mplx: inactive; SUMO Mot1 rescue: inactive; ALR inh: 85; Bfl-1 A1 inh: inactive; AHR act: inactive; VLA-4 inh: inactive

Results for COc1cccc(OC)c1C(=O)NC(=S)NCc1cccnc1 ?
Efflux pump mplx: inactive; SUMO Mot1 rescue: inactive; ALR inh: inactive; Bfl-1 A1 inh: inactive; AHR act: inactive; VLA-4 inh: inactive

What do the screens show for `Cc1nn(Cc2ccc(F)cc2)c(Cl)c1/C=N/NC(=O)c1cccnc1`?
Efflux pump mplx: inactive; SUMO Mot1 rescue: inactive; ALR inh: inactive; Bfl-1 A1 inh: inactive; AHR act: 52; VLA-4 inh: inactive

Results for COc1ccc(S(=O)(=O)Nc2ccccc2C(=O)N2CCOCC2)cc1Br ?
Efflux pump mplx: inactive; SUMO Mot1 rescue: inactive; ALR inh: inactive; Bfl-1 A1 inh: inactive; VLA-4 inh: inactive

How did CCOc1ccc(S(=O)(=O)N2CCN(Cc3ccc4c(c3)OCO4)CC2)cc1C do in these assays?
Efflux pump mplx: inactive; SUMO Mot1 rescue: 328; ALR inh: inactive; Bfl-1 A1 inh: inactive; AHR act: inactive; VLA-4 inh: inactive

How did CC(C)C(=O)NNC(=O)CSc1ncnc2c1cnn2-c1ccccc1Cl do in these assays?
Efflux pump mplx: inactive; SUMO Mot1 rescue: inactive; ALR inh: inactive; Bfl-1 A1 inh: inactive; AHR act: inactive; VLA-4 inh: inactive

How did FC(F)(F)c1cccc(Cn2nnnc2-c2cc(Cl)cc(Cl)c2)c1 do in these assays?
Efflux pump mplx: inactive; SUMO Mot1 rescue: inactive; ALR inh: inactive; Bfl-1 A1 inh: inactive; AHR act: inactive; VLA-4 inh: inactive

What do the screens show for `COc1ccccc1-c1sc2cc3c(cc2c1-c1ccc(O)cc1)OCO3`?
Efflux pump mplx: inactive; SUMO Mot1 rescue: inactive; ALR inh: inactive; Bfl-1 A1 inh: inactive; AHR act: inactive; VLA-4 inh: inactive

Results for COc1cc(NC(=O)CSc2nc(=O)n(CCCN3CCOCC3)c3c2CCC3)cc(OC)c1 ?
Efflux pump mplx: inactive; SUMO Mot1 rescue: inactive; ALR inh: 99.3; Bfl-1 A1 inh: inactive; AHR act: inactive; VLA-4 inh: inactive

How did N#Cc1ccccc1OCC(=O)N1CCN(S(=O)(=O)c2ccc(Cl)cc2)CC1 do in these assays?
Efflux pump mplx: inactive; SUMO Mot1 rescue: inactive; ALR inh: inactive; Bfl-1 A1 inh: inactive; AHR act: inactive; VLA-4 inh: inactive

Results for CCN(CCC#N)c1ccc(/C=N/Nc2nc(C)cc(=O)[nH]2)c(C)c1 ?
Efflux pump mplx: inactive; SUMO Mot1 rescue: inactive; ALR inh: 99; Bfl-1 A1 inh: inactive; AHR act: inactive; VLA-4 inh: inactive

What do the screens show for `CNC(=S)NNc1ccccc1[N+](=O)[O-]`?
Efflux pump mplx: inactive; SUMO Mot1 rescue: inactive; ALR inh: 98; Bfl-1 A1 inh: inactive; AHR act: inactive; VLA-4 inh: inactive

Source: PubChem
